# From publication PMC5540273 (PLoS ONE, 2017)
# Assays:
# Conditions in all cases: concentration: 1 μM, replicates: in singlicate; n = 1
# SGK2 = test system: SGK2
# SGK3 = test system: SGK3
# SGK = test system: SGK
# SIK2 = test system: SIK2
# SIK = test system: SIK
# SLK = test system: SLK
# SNARK = test system: T1, SNARK
# T1 construct: gene NUAK2
# SNRK = test system: SNRK
# SRC = test system: SRC
# SRMS = test system: SRMS
# SRPK1 = test system: SRPK1
# SRPK2 = test system: SRPK2
# SRPK3 = test system: SRPK3
# STK16 = test system: STK16
# STK33 = test system: STK33
# STK35 = test system: STK35
# STK36 = test system: STK36
# STK39 = test system: STK39
# SYK = test system: SYK
# SgK110 = test system: SgK110
# 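Note: KINOMEscan kinase panel screen.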
Structure (SMILES),%Inh (SGK2) [%],%Inh (SGK3) [%],%Inh (SGK) [%],%Inh (SIK2) [%],%Inh (SIK) [%],%Inh (SLK) [%],%Inh (SNARK) [%],%Inh (SNRK) [%],%Inh (SRC) [%],%Inh (SRMS) [%],%Inh (SRPK1) [%],%Inh (SRPK2) [%],%Inh (SRPK3) [%],%Inh (STK16) [%],%Inh (STK33) [%],%Inh (STK35) [%],%Inh (STK36) [%],%Inh (STK39) [%],%Inh (SYK) [%],%Inh (SgK110) [%]
CC(C)(C)c1ccc(C(=O)Nc2cn3cc(-c4ccccc4)ccc3n2)cc1,0,0,0,66,0,9,0,0,0,0,0,3,0,0,3,47,8,0,0,0
COc1cc2nccc(Nc3ccc(OCc4ccc(NC(C)=O)cc4)cc3)c2cc1OC.Cl [GW440135],0,0,2,4,0,3,0,0,14,20,42,12,23,2,15,3,29,3,6,21
OCCCNc1nccc(-c2c(-c3cccc(C(F)(F)F)c3)nn3cc(C(F)(F)F)ccc23)n1 [GW630813],0,6,0,0,0,4,0,0,0,0,7,2,0,8,0,0,55,0,0,0
Cn1c(=O)c(F)c(Nc2ccc(I)cc2F)c2c(=O)n(OC[C@H](O)CO)cnc21,3,0,0,0,4,0,0,0,11,0,15,13,7,14,0,0,9,32,20,0
CCS(=O)c1ccc(-c2coc3ccc(-c4nnc(C)o4)cc23)cc1 (centres unmarked),13,23,7,5,13,0,30,0,0,0,0,0,5,22,0,0,2,28,13,5
Nc1n[nH]c2nnc(-c3ccccc3)c(-c3ccccc3)c12 [GW554060],0,1,24,0,0,24,0,0,0,0,0,0,9,25,0,0,0,35,0,0
Cc1cccc(-c2nc(Nc3ccc4c(cnn4C)c3)c3ccccc3n2)n1 [GW876731],37,3,0,0,0,2,21,0,11,0,0,0,0,5,0,0,2,33,24,6
CCc1ccc(-c2ccc3c(c2)-c2nn(C)cc2S(=O)(=O)N3C)cc1,0,0,0,0,0,12,0,0,0,46,0,0,0,0,2,0,0,0,27,12
Nc1n[nH]c2ncc(-c3ccccc3)cc12 [SB-517081],2,9,7,12,2,0,0,0,0,8,0,12,12,22,0,0,0,0,8,0
Nc1ncnc2c1ncn2-c1cccc2ccccc12 [SKF-97184],21,4,35,0,0,0,0,2,8,17,0,32,12,9,0,0,6,25,0,31
